Compound activity (PubChem BioAssay)
Vaccinia Venus: inhibitors of vaccinia virus (Venus reporter) | Vaccinia virus Venus reporter expression, fluorescence | Potency, µM (top dose mostly 36.5 µM), without a hit: top-dose activity change, negative = inhibition, actives largely listed as inhibitors | 0.46% of 330,000 active; calls by dose curve; tested in A549 cells; note: nearly all actives have a fitted effect of over 30% in size
FMDV antiviral: foot and mouth disease virus antiviral activity | FMDV antiviral cell-based qHTS | 1.2% of 410,000 active | AID 1159524 | Potency, µM (titrated, usually from 57.9 µM), for the others: top-dose activity change, negative = inhibition, actives largely listed as inhibitors; calls by dose curve; tested in HEK293T cells; note: read-out not given here; nearly all actives have a fitted effect of over 45% in size
VACV mCherry inh: vaccinia inhibition (mCherry reporter). Potency, µM (highest dose often 36.5 µM), for the others: top-dose activity change, negative = inhibition, hits mostly inhibitors. Vaccinia virus mCherry reporter infection, fluorescence. 0.63% of 310,000 active; calls by dose curve; tested in A549 cells; note: nearly all actives have a fitted effect of over 35% in size
Sm TGR inh: inhibitors of Schistosoma mansoni thioredoxin glutathione reductase. Potency, µM (highest dose often 114 µM), inactives show top-dose activity change, negative = inhibition, usual class: inhibitors. AID 485364. Q962Y6. 3% of 360,000 active. purified TGR, DTNB reduction, TNB absorbance 405 nm; active = well fitted inhibition curve with a large enough effect; inconclusive = small, poorly fitted or top-dose-only effect; inactive = no such curve, though single readings can be large or run the other way; note: nearly all actives have a fitted effect of over 60% in size
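TGR 20 nM + NADPH 100 uM (dispensed conc.), cpd preinc 15 min RT; start with NADPH (500 uM addition) then DTNB (15 mM addition). Kinetic TNB absorbance, 405 nm filter. Four-parameter Hill fit across titration.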
MARV entry inh: inhibitors of Marburg virus binding or cell entry; Marburg virus pseudotyped entry inhibition, cell reporter; Potency, µM (titrated, usually from 37.8 µM), inactives show top-dose activity change, negative = inhibition, usual class: inhibitors; 1.8% of 300,000 active; AID 540276; calls by dose curve; tested in HEK293 cells
LASV entry inh: blocks Lassa virus binding to or entry into cells; Lassa virus pseudotype entry inhibition, cell reporter; Potency, µM (top dose mostly 37.9 µM), for the others: top-dose activity change, negative = inhibition, usual class: inhibitors; 1.2% of 300,000 active; AID 540256; calls by dose curve; tested in HEK293 cells; note: nearly all actives have a fitted effect of over 50% in size
* marks the source's active call; other numbers are inactive results; i = inactive; u = inconclusive; x = no result given; ! = not confirmed by another sample; [ ] = dose if it differs, or a comment. This is a sample that favours compounds with a hit; in the whole collection about 5.4% have one here. % is set by controls: 0 for no effect and ±100 for the full control effect; potency is the fitted concentration of half-maximal effect.

SMILES	Vaccinia Venus	FMDV antiviral	VACV mCherry inh	Sm TGR inh	MARV entry inh	LASV entry inh
CCOc1ccccc1C(=O)Nc1ccc(NC(=O)c2ccccc2)cc1	x	2%	x	-1%	x	x
CCOc1ccccc1NC1=C(Cl)C(=O)N(c2ccc(OC)cc2)C1=O	-18%	-18%	-18%	-27%	2%	1%
CN1C(=O)C2=NC=NC2N(C)C1=O (stereo unspecified)	x	x	x	x	6%	x
C=CCOCCC=C1c2ccccc2[C@@H](OC)[C@@H]1C	x	x	x	x	-8%[14.2 µM]	x
CC(=O)Nc1ccc2nc(CN3CCN(Cc4ccc(F)cc4)C(CCO)C3)ccc2c1 (stereo unspecified)	x	-10%	x	25µM*	x	x
Cc1cccc(NC(=O)Cn2cc(C(=O)c3ccco3)c3ccccc32)c1C	u	0%	-6%	2%	u	-25%[46.1 µM]
Clc1ccc(-c2csc(=Nc3cccnc3)n2CCCn2ccnc2)cc1Cl	u	32µM*	u	-27%	u	u
COc1ccccc1CNCc1cc(OC)c(OC)cc1OC	x	-1%	x	0%	-5%	0%
CC(C)C(C(=O)O)N1C(=O)/C(=C/c2cccn2C)SC1=S (stereo unspecified)	-10%	2%	i	-26%	11%	23%
Cc1cccc(N2CCN(C(=O)c3ccc4c(c3)NC(=O)C(CSCc3ccc(F)cc3)N4)CC2C)c1 (stereo unspecified)	x	x	x	-15%	x	x
Cn1c(=O)c2[nH]c(COc3ccc(C(C)(C)C)cc3)nc2n(C)c1=O	x	20µM*	x	12%	x	x
CCCS(=O)(=O)c1c(S(=O)(=O)CCC)c2ccccn2c1C(=O)OC	x	-24%	x	28µM*	-3%	-8%
CCn1cc2nc(SCC(=O)Nc3cc(OC)ccc3OC)n(Cc3ccc(Cl)cc3)c(=O)c2n1	-12%	-5%	-14%	1%	13µM*	-2%[46.1 µM]
NC(=O)CSc1oc(-c2ccco2)nc1S(=O)(=O)c1ccc(Br)cc1	-9%	3%	-17%	18µM*	-4%[46.1 µM]	-15%
COc1ccc(Cc2noc(CN3CCN(C4CCc5ccccc5C4)CC3)n2)cc1OC (stereo unspecified)	-13%	20µM*	-23%	9%	u	-27%
COC(=O)N[C@@H](c1ccco1)[C@]1(C(C)=O)CCCC1=O	x	x	x	x	-31%[14.2 µM]	x
COc1cccc(-c2ncn(CCc3ccccc3OC)c2C(C)C)c1	-13%	32µM*	i	x	x	x
CSc1nnc(-c2sc3cc(C(F)(F)F)cnc3c2-c2ccccc2)n1C	u	-19%	x	-10%	1.6µM*	u
CCOC(=O)C1(C(=O)OCC)COC(=O)C1CN1Cc2cc3ccccc3nc2C1 (stereo unspecified)	-6%	28µM*	-13%	x	x	x
S=C(NCC1CCCO1)Nc1ccc(Cl)cc1 (stereo unspecified)	-2%	62%	-10%	u	u	16%
COc1cc(OC)c(OC)cc1CN1CCN(c2ccccc2OC)CC1	-11%	-1%	-19%	-22%	-15%	31%[14.3 µM]
COc1ccccc1OCC(=O)Nc1nc(C)c(C)s1	-10%	32%	44%	-20%	u	13µM*
COc1ccc(S(=O)(=O)CC(=O)c2cc(C)c(O)c(C)c2)cc1	-9%	-5%	-27%	28µM*	x	x
Oc1ccc(/C=N/NC(=S)Nc2cccnc2)c(O)c1	u	-5%	u	-17%	u	u
CC(=O)NC(=S)Nc1ccc(NC(=S)NC(=O)c2cccs2)cc1	x	0%	x	-26%	x	x
SMILES	Vaccinia Venus	FMDV antiviral	VACV mCherry inh	Sm TGR inh	MARV entry inh	LASV entry inh
CC(C)NC(=O)c1cnc2sc(N3CCCCCC3)nn2c1=O	-7%	-7%	-9%	0%	x	1%[46.1 µM]
Cc1ccc(C)c(N2CCN(c3ncccc3[N+](=O)[O-])CC2)c1	-25%	0%	-7%	-1%	2.5µM*	u
Cn1c(O)c(C(c2ccncc2)c2c(O)n(C)c(=S)n(C)c2=O)c(=O)n(C)c1=S	-4%	-27%	i	16µM*	-3%	2%
COc1ccc(S(=O)(=O)NCC(c2ccco2)S(=O)(=O)c2ccc(C)cc2)cc1F (stereo unspecified)	-14%	48%	-13%	0.4µM*	x	u
CC(=O)Nc1nc(-c2ccc3c(c2)CCN3S(C)(=O)=O)cs1	-27%	16%	-28%	x	8%[46.1 µM]	-23%
O=C(c1ccco1)N1N=C(c2ccc(Cl)cc2)CC1(O)C(F)(F)F (stereo unspecified)	-17%	-16%	-4%	13%	u	-14%[46.1 µM]
Cc1ccc(Nc2c3c(nc4nc(-c5cccs5)nn24)CCCC3)cc1F	u	u	11µM*	-18%	x	u
Fc1ccc(C2=CC(c3ccc(Br)o3)n3ncnc3N2)cc1 (stereo unspecified)	11%	-7%	-16%	20µM*	4%	u
Cc1cc(C)cc(NC(=O)C2CC23CCN(Cc2ccc4ncccc4c2)CC3)c1 (stereo unspecified)	0%	-10%	-3%	x	x	x
Cc1ccc(CN2CCc3c(OCc4ccc(F)cc4)cccc3C2=O)cc1	u	u	u	-2%	u	7.1µM*
CCCN(CCC)Cc1c(C(=O)N/N=C/C(C)=C\c2ccco2)nnn1-c1nonc1N	u	13%	10µM*	u	4.5µM*	u
ClC(Cl)(c1nnnn1-c1ccccc1)c1nnnn1-c1ccccc1	-16%	-11%	-22%	20µM*	u	-11%
Cc1ccc(CNC(=O)c2cccc(-n3cnc4cccnc43)c2)cc1	-5%	2%	i	23%	x	29%[46.1 µM]
CCOc1cc(N2CCOCC2)c(OCC)cc1NC(=O)c1cc(-c2ccco2)nc2ccccc12	-12%	x	-11%	0%	16µM*	u
CCOC(=O)c1c(-c2ccccc2)csc1NC(=S)N(CC)CC	-9%	u	i	1%	u	-8%
COc1nc(-c2ccccc2)ccc1-c1noc(-c2cccs2)n1	x	66%	x	x	-18%	-6%
COc1ccccc1OCC(=O)NNC(=O)C1CCN(c2ncnc3sc(C)c(C)c23)CC1	x	18µM*	x	-2%	x	x
O=C1c2cccc(OCC(=O)N3CCCc4ccccc43)c2CCN1Cc1ccc(Br)cc1	u	u	u	-25%	u	21µM*
COc1ccc(C2C=C(c3ccc(Cl)c(Cl)c3)Nc3ncnn32)cc1 (stereo unspecified)	-11%	27%	-27%	19%	10%[46.1 µM]	-2%[46.1 µM]
O=C(CN1CCN(Cc2ccc(Cl)cc2)C1=O)NCCCN1CCN(c2ccc(F)cc2)CC1	x	u	x	-4%	13µM*	-23%
CCOC(=O)c1ccc(NC(=O)CC2C(=O)N(c3ccc(F)cc3)C(=O)N2CCC(C)C)cc1 (stereo unspecified)	x	u	x	u	26µM*	u
COc1ccccc1N1C(=O)CC(N2CCN(c3ccc([N+](=O)[O-])cc3)CC2)C1=O (stereo unspecified)	x	u	x	40µM*	x	x
CCN1C(=O)N(C)C(c2ccccc2)C(C(C)=O)=C1C (stereo unspecified)	x	x	x	x	13%[14.2 µM]	x
COc1ccc(C(OCC(O)CNC(C)c2ccccc2)c2ccc(OC)cc2)cc1 (stereo unspecified)	-27%	4%	u	-9%	3.5µM*	u
